Screening data deposited in PubChem by several laboratories.
Hits are enriched below; roughly 2.6% of the tested compounds scored in any of these assays.
H9c2 TAG inh: triacylglycerol accumulation inhibition; H9c2 cells, Nile Red lipid (TAG) fluorescence; cells loaded with 200 µM oleic acid; inhibition, % at 12.5 µM; 230,000 compounds, 0.66% hits;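 active means pattern-corrected inhibition of lipid staining of at least 50% with the nuclear-stain viability signal not falling by more than 50%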;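 further: 0% = DMSO wells and 100% = triacsin C control wells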
Jurkat NFkB inh: inhibitors of the PMA/ionomycin-induced NF-kB reporter in Jurkat cells; PMA/ionomycin-induced NF-kB luciferase reporter, luminescence; inhibition, % at 4 µM; 330,000 compounds, 0.53% hits; AID 435003; in the data active means inhibition above about 50%
697 NFkB inh: inhibitors of the PMA/ionomycin-induced NF-kB reporter in 697 B cells. 697 B-cell NF-kB luciferase reporter, 16 h. inhibition, % at 4 µM. 330,000 compounds, 0.33% hits. AID 435022; in the data active means inhibition above about 35%
NR2F2 inh: NR2F2 (human) inhibition, primary screen | P24468 | HEK293T NGFI-A luciferase reporter, luminescence | inhibition, % at 8.6 µM | 370,000 compounds, 0.7% hits;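 active means inhibition above a per-plate cutoff, mean inhibition of test wells between control levels plus 3 SD, cut at about 38% in these data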;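 further: cells cotransfected with COUP-TFII expression vector driving the NGFI-A reporter; 0% = median of COUP-TF2 test wells and 100% = reporter-only cells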
Target sequence (P24468 whole entry, looked up): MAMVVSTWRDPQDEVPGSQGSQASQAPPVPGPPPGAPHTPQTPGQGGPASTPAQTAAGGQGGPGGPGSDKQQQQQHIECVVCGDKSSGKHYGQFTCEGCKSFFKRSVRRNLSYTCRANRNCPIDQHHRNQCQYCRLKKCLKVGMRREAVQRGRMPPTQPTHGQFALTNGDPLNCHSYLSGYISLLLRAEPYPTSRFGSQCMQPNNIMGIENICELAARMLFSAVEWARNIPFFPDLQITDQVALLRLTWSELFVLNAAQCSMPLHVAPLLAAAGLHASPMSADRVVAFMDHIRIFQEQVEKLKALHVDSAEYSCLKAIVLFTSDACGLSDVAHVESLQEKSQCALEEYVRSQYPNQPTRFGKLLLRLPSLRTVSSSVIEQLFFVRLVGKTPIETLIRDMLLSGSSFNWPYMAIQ
Gli-Sufu antag: antagonists of Gli-Sufu signaling; Sufu-KO-LIGHT fibroblasts, Gli luciferase reporter luminescence; inhibition, % at 5 µM; 340,000 compounds, 0.74% hits; AID 588413;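 active means inhibition above about 55%, limit read from the data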;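 further: 0% = DMSO-treated cells and 100% = wells with medium but no cells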
Cardio protect: protects H9c2 cardiomyocytes from peroxide injury; H2O2 injury protection, ATPLite, 2 h; protection from H2O2 cell death, % at 20 µM; 360,000 compounds, 0.63% hits; AID 588492;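 active means compounds giving at least 50% protection of heart cells from peroxide-induced death in the single-dose screen, raw or plate-pattern-corrected value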;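 further: 0% = DMSO wells with peroxide and 100% = DMSO wells without peroxide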
Gal4-VP16 ctr: inhibits VP16 reporter, flagging COUP-TFII antagonist hits; shares compounds with NR2F2 inh; HEK293 Gal4-VP16 luciferase reporter, luminescence; inhibition, % at 8.5 µM; 2,500 compounds, 25% hits; AID 687007; in the data active means inhibition above about 13%
NR2F2 inh conf: COUP-TFII (NR2F2) inhibition, confirmation assay | shares compounds with NR2F2 inh | HEK293 NGFI-A luciferase reporter, luminescence | inhibition, % at 8.5 µM | 2,500 compounds, 45% hits | AID 687008;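 active means mean inhibition over three repeats above a set limit taken from the earlier primary screen, cut at about 38% in these data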;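 further: 100% = cells given the luciferase reporter alone without the COUP-TF2 vector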
* = called active by the depositor; nt = no result shown; ! = not confirmed by another sample.

SMILES | H9c2 TAG inh | Jurkat NFkB inh | 697 NFkB inh | NR2F2 inh | Gli-Sufu antag | Cardio protect | Gal4-VP16 ctr | NR2F2 inh conf
CC(C)CCNc1nc(N)c([N+](=O)[O-])c(N2CCCCCC2)n1 | nt | 44.3 | -41.6 | 40.9* | 15.1 | -18.3 | -2.6 | 27.8
CN(C(=O)c1cn(C)c2ccccc12)c1ccc(Oc2cccnc2)cc1 | nt | nt | nt | 47.2* | nt | nt | -3.5 | 36.9
CC(C)NC(=O)N[C@H]1C[C@@H]2O[C@@H](CO)CC[C@@H]2O[C@@H]1CCc1ccc(-c2ccccc2F)cc1 | nt | nt | nt | -13.6 | nt | nt | nt | nt
CCN=c1scc(-c2ccc3c(c2)NC(=O)CO3)n1N=C1CCCC1 | -19.2 | 24.8 | -36.3 | 47.5*! | 13.0 | -17.3 | -3.9 | 52.7*
O=C1C(Cl)=C(NCCc2ccccc2)C(=O)c2ccccc21 | 9.9 | nt | nt | -0.2 | 10.6 | -27.8 | nt | nt
CCc1ccc(/C=C/C(=O)NC2=NCCS2)cc1 | nt | nt | nt | -26.5 | nt | nt | nt | nt
COc1cc(CNCc2ccncc2)cc(Br)c1OCc1ccccc1F | nt | 1.3 | -7.6 | 45.9* | 28.9 | -14.1 | 3.3 | 27.7
CCC(=O)OCCCN1CCC2(CCCCC2)C1=O | nt | nt | nt | -13.1 | nt | nt | nt | nt
CCCCOCC1CN(CCCC)S(=O)(=O)c2c(cccc2Sc2ccc(OC)c(OC)c2)O1 (stereo not drawn) | nt | nt | nt | 13.2 | nt | nt | nt | nt
CCN1Cc2nnn(Cc3ccccc3)c2-c2cc(F)ccc2S1(=O)=O | nt | nt | nt | 16.8 | nt | nt | nt | nt
CC(=O)Nc1ccc(Nc2nc(-c3cc4ccccc4oc3=O)cs2)cc1 | nt | -26.1 | -71.5 | 40.0* | -13.8 | 38.1 | -135.4 | -67.5
CCOc1ccc(-c2cc(CCCC(=O)Nc3cc(OC)ccc3OC)no2)cc1 | nt | 2.0 | 32.4 | 67.3* | 13.0 | -2.9 | 38.4* | 31.9
CN(C)CC/C=C1/c2ccc(F)cc2Sc2ccc(Cl)cc21 | 43.8 | 2.6 | 14.4 | 8.8 | 15.2 | 1.4 | nt | nt
CN(C(=O)c1cccc(NC(=O)Cc2ccc(NC(=O)C3CCCN(C(=O)CCc4ccccc4)C3)cc2)c1)C1CCCC1 (stereo not drawn) | -21.8 | nt | nt | 57.8* | 17.7 | -16.5 | 0.1 | 50.7*
CNC1=C(N(C(C)=O)c2ccc(Br)cc2)C(=O)c2ccccc2C1=O | nt | nt | nt | 47.8* | 94.1* | -13.1 | 16.8* | 35.8
COC(=O)c1ccc(-c2n[nH]c(=O)c3ccccc23)cc1 | 7.2 | -0.9 | 14.3 | 10.7 | -2.1 | 1.2 | nt | nt
CC(C)(C)OC(=O)N1CCC(N[C@@H](Cc2c[nH]c3ccccc23)C(=O)NCC(c2ccccc2)c2ccccc2)(C(=O)NC2CCCCC2)CC1 | nt | nt | nt | -19.4 | nt | nt | nt | nt
O=C(NCc1ccncc1)C1Cc2c(-c3ccccc3Oc3ccccc3)ccnc2O1 (stereo not drawn) | -16.5 | nt | nt | 37.6* | nt | 0.6 | -2.3 | -4.4
CCOC(=O)C1=C(C(=O)OCC)C2N(Cc3ccc(C#N)cc3)c3ccccc3[C@@]23C[C@@H](C(=O)OC)N(S(=O)(=O)c2ccc(C#N)cc2)C3=N1 (stereo partly drawn) | nt | nt | nt | 0.0 | nt | nt | nt | nt
CCNc1nc(-c2sc(NC(=O)C(C)(C)C)nc2C)c(-n2cc(-c3ccccc3)nn2)s1 | nt | nt | nt | 66.0* | nt | nt | 2.2 | 41.0*
Cc1ccc(C(=O)N2CCN(c3ccc(F)cc3)CC2)cc1S(=O)(=O)N1CCCCC1 | -27.6 | 30.1 | -54.5 | 48.9* | 25.3 | -7.7 | -3.7 | 26.2
c1ccc(-c2nc(N3CCOCC3)c3ccccc3n2)nc1 | 7.5 | -16.1 | -39.5 | -5.8 | -1.7 | -2.3 | nt | nt
Cc1cc(/C=C(\C#N)C(=O)Nc2ccccc2)c(C)n1-c1ccc(C(=O)O)cc1 | 8.7 | -2.0 | 26.1 | 0.4 | 3.8 | -6.6 | nt | nt
O=[N+]([O-])c1ccc(NN=Cc2ccccc2)nc1 | 1.0 | nt | nt | -36.2 | -108.0 | -3.8 | nt | nt
